Bioassay records deposited in PubChem BioAssay by several laboratories.
proKLK7 act: proKLK7 zymogen activators, primary screen, biochemical, fluorescence intensity; Kallikrein-7 (Homo sapiens), P49862; purified proKLK7, EDANS-DABCYL substrate fluorescence; 100% is mature enzyme control, 0% vehicle; activation, % at 7 µM; 0.9% of 370,000 active; AID 652039, 2013;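 active means activation above the mean of all tested compounds plus 3 SD, computed per campaign excluding outliers beyond control limits, cut at about 13% in these data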
ADAM17 inh: ADAM17 inhibitors, primary screen, biochemical, QFRET; recombinant ADAM17, EDANS/DABCYL FRET peptide cleavage; Disintegrin and metalloproteinase domain-containing protein 17 (Homo sapiens), P78536; 0.83% of 370,000 active; AID 720648, 2013; inhibition, % at 6.95 µM;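 active means inhibition above the mean of compounds lying between control limits plus 3 SD, set per campaign, cut at about 8.5% in these data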
ADAM10 inh: human ADAM10 inhibitors, primary screen, biochemical, QFRET, HTS; AID 720582, 2013; recombinant ADAM10, EDANS/DABCYL FRET peptide cleavage, 3 h; 0.62% of 370,000 active; Disintegrin and metalloproteinase domain-containing protein 10 (Homo sapiens), O14672; inhibition, % at 7 µM;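 active means inhibition above a per-campaign cutoff equal to the mean of compounds falling between control-based bounds plus 3 SD, cut at about 20% in these data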
Target sequence (O14672 214-748 limits assumed): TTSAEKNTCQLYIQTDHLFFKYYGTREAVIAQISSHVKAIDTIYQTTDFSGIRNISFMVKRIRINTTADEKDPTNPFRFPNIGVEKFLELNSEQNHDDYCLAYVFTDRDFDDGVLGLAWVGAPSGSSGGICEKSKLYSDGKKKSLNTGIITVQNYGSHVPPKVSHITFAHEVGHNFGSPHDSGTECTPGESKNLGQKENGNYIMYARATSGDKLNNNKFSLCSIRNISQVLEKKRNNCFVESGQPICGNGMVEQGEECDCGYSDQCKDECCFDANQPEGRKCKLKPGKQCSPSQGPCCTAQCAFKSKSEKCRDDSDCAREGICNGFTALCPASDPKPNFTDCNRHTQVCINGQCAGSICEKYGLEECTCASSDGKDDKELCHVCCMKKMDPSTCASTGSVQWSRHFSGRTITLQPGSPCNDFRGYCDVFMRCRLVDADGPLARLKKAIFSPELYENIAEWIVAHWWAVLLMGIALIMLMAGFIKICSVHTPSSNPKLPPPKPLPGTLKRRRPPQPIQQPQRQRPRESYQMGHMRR
FAS-TE inh: FAS thioesterase domain inhibitors, primary screen, biochemical, fluorescence intensity, uHTS | recombinant FAS-TE, OMFH fluorogenic substrate, fluorescence endpoint | Fatty acid synthase (Homo sapiens), P49327 | 0.67% of 360,000 active | inhibition, % at 15 µM | AID 602261, 2012;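 active means compounds whose normalised, plate-corrected inhibition of enzyme fluorescence in the single-dose primary screen is 50% or more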
NR3A LBD binder: binders of NR3A ligand-binding domain, primary screen, biophysical, differential scanning fluorimetry, uHTS | 2.5% of 340,000 active | Glutamate receptor ionotropic, NMDA 3A (GRIN3A) ligand-binding domain | AID 1259313, 2017 | NR3A LBD differential scanning fluorimetry, Tm shift; 0% = protein alone, 100% = glycine-bound protein | Tm shift relative to glycine control, % at 25 µM;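 active means melting temperature shift of at least 10% of the positive control shift, at one fixed dose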
Each line names hits and unclear results; the compound was inactive in the other large screens. Rows were chosen to be rich in hits. Some 4.6% of all compounds tested hit in one or more screens of this group.

O=C(CCCN1C(=O)/C(=C/c2ccccc2Cl)SC1=S)NNC(=O)c1ccc(Cl)cc1Cl	ADAM10 inh 21
CN(Cc1ccc(OC(F)F)cc1)C(=O)c1ccc(S(=O)(=O)N(C)c2ccccc2)cc1	none
COc1ccc(NC(=O)c2cc(-c3cc(Cl)ccc3OC)n[nH]2)cc1OC	none (no result: NR3A LBD binder)
Cc1cc(SCC(=O)c2ccc(O)c(O)c2)nc2ccccc12	NR3A LBD binder 12
C[C@H](CO)N1C[C@H](C)[C@@H](CN(C)C(=O)Nc2ccccc2)Oc2ccc(NC(=O)Nc3ccc(C(F)(F)F)cc3)cc2C1=O	NR3A LBD binder 11
C=CCN(CC#CC1=CCCCC1)CC1CC1	none (no result: FAS-TE inh, NR3A LBD binder)
CC(=O)Nc1ccc(/C=N\NC(=O)c2cccc(S(=O)(=O)N(C)C)c2)cc1	none (no result: FAS-TE inh, NR3A LBD binder)
COc1ccc2[nH]c(-c3ccccc3)cc2c1	NR3A LBD binder 12
O=C(OC12CCCN(C1)/C(=C/c1ccncc1)C2)c1cccc(F)c1 (stereo unspecified)	none (no result: FAS-TE inh, NR3A LBD binder)
COc1ccc(OC)c(CN2C(=O)CCCCC2(C)c2nnnn2C2CCCC2)c1 (stereo unspecified)	none (no result: FAS-TE inh, NR3A LBD binder)
CCN(CC)c1ccc(C=C2C(=O)OC3(CCCCC3)OC2=O)cc1	NR3A LBD binder 18
CCCN(CCC)S(=O)(=O)c1ccc(C(=O)Nc2nc3c(s2)CCc2ccccc2-3)cc1	none
Oc1cccc(/C=N/Nc2cccc3cccnc23)c1	NR3A LBD binder 32.2
Cn1c(SCC(=O)Nc2cc(Cl)cc(Cl)c2)nnc1-c1ccc2nonc2c1	NR3A LBD binder 45
COC(=O)C1CN(Cc2ccc(F)cc2)CCS(=O)(=O)N1Cc1ccccc1 (stereo unspecified)	none (no result: FAS-TE inh, NR3A LBD binder)
C=CCN1C(=O)[C@H](CC(=O)NCc2ccccc2)[C@@]2(C(=O)OCC)CCCC=C12	none (no result: FAS-TE inh, NR3A LBD binder)
Cc1ccc(Cl)cc1NC(=O)Nc1cccs1	NR3A LBD binder 20
CC(c1ccccc1)n1cc(C(=O)N2CCCN(Cc3ccccc3)CC2)nn1 (stereo unspecified)	none (no result: FAS-TE inh, NR3A LBD binder)
CCCn1c(CN(C)Cc2ccccc2)nc2c1c(=O)n(C)c(=O)n2C	none
Brc1ccc(-c2csc(Nc3nc(-c4ccc(Br)cc4)cs3)n2)cc1	NR3A LBD binder 32.2
CC(=O)Nc1ccc(-c2csc(Nc3ccccn3)n2)cc1	NR3A LBD binder 29.9
Cc1ccnc(Nc2nc(-c3ccc(O)c(O)c3)cs2)c1	NR3A LBD binder 38.5
O=C(/C=C/c1ccc(O)cc1)c1ccc(O)cc1O	NR3A LBD binder 28
O=C(Nc1ccccc1)Nc1cccc(NC(=O)Nc2ccccc2)c1F	NR3A LBD binder 24
O=c1cc(-c2ccsc2)oc2ccc(-c3ccc4cc[nH]c4c3)cc12	NR3A LBD binder 15
COCCCNC(=O)c1ccc2c(c1)NC(=O)C(C)(C)O2	none (no result: FAS-TE inh, NR3A LBD binder)
COc1cccc(C(=O)Nc2cccc(OCC(=O)c3ccccc3)c2)c1	none
O=C(Nc1ccccc1)c1ccc(S(=O)(=O)N2CCCC2)cc1	none
Fc1ccc(N/N=C/c2ccncc2)c(F)c1	NR3A LBD binder 23
Cc1cc(C)c(C2=NOC3c4ccccc4OCC23)c(C)c1 (stereo unspecified)	none (no result: FAS-TE inh, NR3A LBD binder)
CCN(CC)c1ccc(/C=N/NC(=O)c2cccc(S(=O)(=O)Nc3ccccc3OC)c2)c(O)c1	NR3A LBD binder 14
Cc1oc2c(O)c(O)ccc2c(=O)c1-c1ccc(Cl)cc1	none
Brc1ccc(-c2ccc(/C=N/Nc3nc4ccccc4[nH]3)o2)cc1	NR3A LBD binder 31
Cc1[nH]c2ccccc2c1/C=N/NC(=O)c1ccccc1	none
CCCCCc1cc(=O)c2ccccc2o1	NR3A LBD binder 53
COC(=O)[C@]12C[C@H](CC(=O)NCCc3ccccc3OC)C(=O)N(Cc3ccco3)C1=C[C@H](COCc1ccccc1)O[C@@H]2C	none (no result: FAS-TE inh, NR3A LBD binder)
Cc1ccc(NC(=O)Nc2ccc3c(c2)CCC3)cc1	none
Nc1ccn([C@@H]2O[C@H](C(=O)N3CCN(C(=O)N4CCCCC4)CC3)[C@@H](O)[C@H]2O)c(=O)n1	none (no result: FAS-TE inh, NR3A LBD binder)
COC(=O)c1c(-c2ccc(SC)cc2)sc2ccc(OC)cc12	NR3A LBD binder 13
Cc1[nH]c2ccccc2c1/C=N/NC(=O)c1cc(-c2ccccc2)n[nH]1	NR3A LBD binder 19
O=C(NC1CCCCN(Cc2ccc(Cl)cc2)C1=O)c1cccc([N+](=O)[O-])c1 (stereo unspecified)	none (no result: FAS-TE inh, NR3A LBD binder)
Cc1cccc(-c2cccc3c4c([nH]c23)[C@@H]2C[C@H](N(C)C(=O)NC3CCCCC3)[C@H]([C@H](C)O)C(=O)N2CC4)c1	none (no result: FAS-TE inh, NR3A LBD binder)
COC(=O)N/N=C/c1c(C)c(C(=O)c2ccc(F)cc2)n2ccccc12	none
NS(=O)(=O)c1ccc(CNC(=O)C2(c3ccc(Cl)cc3)CC2)cc1	none
O=C(NC(=S)Nc1nc(-c2ccccc2)cs1)c1cccnc1	none
COCCn1c(=NC(=O)c2cc(Cl)sc2Cl)sc2cc(S(N)(=O)=O)ccc21	NR3A LBD binder 28
Cc1ccc2nc(-c3sc4nc(C)cc(C)c4c3N)[nH]c2c1	NR3A LBD binder 15
Nc1ccc2c(c1)C(=O)c1cc([N+](=O)[O-])ccc1-2	NR3A LBD binder 25
O=S(=O)(Nc1cccc(-c2ccc3nncn3n2)c1)c1ccccc1F	NR3A LBD binder 12.8
COC1=CC(=O)C(O)=C(CCCCCCC/C=C/CCCCCCCC2=C(O)C(=O)C=C(OC)C2=O)C1=O	NR3A LBD binder 25.0 (no result: proKLK7 act, ADAM17 inh, ADAM10 inh)
COC(=O)c1cc(NC(=O)COC(=O)CCc2c[nH]c3ccccc23)cc(C(=O)OC)c1	NR3A LBD binder 11
O=C(NCCCCc1ccccc1)C12CN(Cc3ccccc3)CC1C(c1cccc([N+](=O)[O-])c1)=NO2 (stereo unspecified)	none
Cc1ccc(S(=O)(=O)c2c(C)nn(C(C)(C)C)c2OC(=O)C2CCCC2)cc1	NR3A LBD binder 10
COCCNC(=O)CN(c1ccc(OC)c(OC)c1)S(=O)(=O)c1ccc(C)cc1	NR3A LBD binder 14
O=C(Cn1nnc(-c2ccccc2)n1)N/N=C/c1cc([N+](=O)[O-])c(Cl)cc1Cl	NR3A LBD binder 16
O=C(CSc1nc(-c2ccccc2)nn1C(=O)c1ccccc1)Nc1cccc([N+](=O)[O-])c1	NR3A LBD binder 13
CC(=O)Nc1cccc(NC(=O)Nc2ccc(C)c(Cl)c2)c1	NR3A LBD binder 36
CC(=O)Nc1ccc(S(=O)(=O)N2CCCN(S(=O)(=O)c3ccc(NC(C)=O)cc3)CC2)cc1	NR3A LBD binder 11
CCCCN(C)C(=O)c1cn(C(C)c2ccccc2)nn1 (stereo unspecified)	none (no result: FAS-TE inh, NR3A LBD binder)
CCN(CC)S(=O)(=O)c1ccc(-c2cn3ccccc3n2)cc1	none (no result: NR3A LBD binder)
